Screens: PubChem BioAssay, National Center for Advancing Translational Sciences (NCATS)
AMA1-RON2 inh = AMA1-RON2 (P. falciparum) interaction inhibition; AlphaScreen AMA1-biotinylated RON2 peptide binding; Potency, µM (top dose mostly 58.2 µM), for the others: top-dose activity change, negative = inhibition, most hits filed as inhibitors; actives 0.2% (n = 360,000); AID 720542;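 note: 0% = vehicle wells and -100% = peptide control; nearly all actives have a fitted effect of over 45% in size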
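AMA1 (3D7) with his tag at 25 nM final met compounds first, then biotinylated RON2 peptide at 25 nM; detection used donor plus acceptor beads, 10 µg/mL apiece, read by AlphaScreen after 30 min at room temperature.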
Pf growth 48h = inhibits P. falciparum growth in the first generation, 48 h; P. falciparum luciferase growth in erythrocytes, 48 h; Potency, µM (doses to about 28.7 µM), for the others: top-dose activity change, negative = inhibition, usual class: inhibitors; actives 5.9% (n = 310,000)
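In quantitative HTS format, infected erythrocytes bearing luciferase-reporter parasites were treated for a single generation at 37 C. Luminescence after adding detection reagent served as the growth measure.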
Vaccinia mCherry = vaccinia inhibition (mCherry reporter). Potency, µM (doses to about 36.5 µM), for inactives: at the top dose activity change, negative = inhibition, most hits filed as inhibitors. Vaccinia virus mCherry reporter infection, fluorescence. actives 0.63% (n = 310,000). AID 720579; calls by dose curve; tested in A549 cells; note: nearly all actives have a fitted effect of over 35% in size
Vaccinia Venus = inhibitors of vaccinia virus (Venus reporter) | Vaccinia virus Venus reporter expression, fluorescence | Potency, µM (series often up to 36.5 µM), for inactives: at the highest dose activity change, negative = inhibition, usual class: inhibitors | actives 0.46% (n = 330,000) | AID 720580; calls by dose curve; tested in A549 cells; note: nearly all actives have a fitted effect of over 30% in size
Pf growth 96h = P. falciparum growth inhibition at 96 hour, primary screen for plastid delayed-death inhibitors | AID 504834 | P. falciparum luciferase reporter growth, 96 h | Potency, µM (top dose mostly 28.7 µM), for the others: at the highest dose activity change, negative = inhibition, usual class: inhibitors | actives 6.9% (n = 320,000)
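Cell-based qHTS: luciferase-tagged P. falciparum in erythrocytes (2% hematocrit, 0.05% parasitemia final) incubated with compounds for 96 hours, 37 C, 5% CO2; luciferase detection reagent then added and luminescence measured.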
Numbers without * were called inactive; i = inactive; ? = inconclusive; · = not tested or not shown; [ ] = dose if it differs, or a comment. Sampled rows, rich in hits. Any-hit rate of the full collection: about 8.7%. Unless noted, calls come from the whole dose curve; as a rule, active = well fitted curve in the direction sought with a large enough effect; inconclusive = small, poorly fitted or top-dose-only effect, or another doubt; inactive = no such curve, though single readings can be large; an effect the other way counts as inactive or inconclusive. Unless noted, % is set by controls: 0 for no effect and ±100 for the full control effect; potency is the fitted concentration of half-maximal effect.

SMILES	AMA1-RON2 inh	Pf growth 48h	Vaccinia mCherry	Vaccinia Venus	Pf growth 96h
Nc1ccccc1-c1nc2ccccc2s1	134.6%	68.3%	?	-2.9%	9.28µM*
Cc1cc(C(=O)N/N=C/c2cc(Br)ccc2OC(=O)c2ccccc2)n[nH]1	33.0%	0.0%	·	?	?
O=C(Nc1cccc(NC(=O)c2cncc(Br)c2)c1)c1cncc(Br)c1	9.0%	3.7µM*	-12.3%	-24.1%	?
COc1ccc(NC(=O)c2oc3ccccc3c2NC(=O)c2cc(C)cc(C)c2)c(OC)c1	·	·	7.9%	-2.8%	·
COc1cc(=O)n2c(c1C(=O)NCc1ccco1)CCN(C(=O)c1cccnc1SC)CC2	·	·	-3.8%	1.8%	·
CCCc1cc(=O)oc2c3c(cc(OCC(=O)NCc4ccncc4)c12)OC(C)(C)CC3	-0.8%	-33.4%	9.1%	-0.4%	?
CC(=O)Nc1ccc(NC(=O)C2C3C=CC(C3)C2C(=O)O)cc1 (stereo not given)	11.7%	5.7%	-11.4%	0.9%	1.65µM*
COc1ccc(-n2c(/C=C3\C(=O)N(C)c4ccccc43)nc3ccccc3c2=O)cc1	-3.6%	6.57µM*	-2.1%	-5.2%	11.7µM*
CCOC(=O)[C@H]1[C@H]2COc3ccc(Br)cc3[C@@H]2N2C(=O)c3cc(F)c(F)cc3NC(=O)[C@@]12C	11.6%	16.5µM*	-15.3%	?	?
CC1CCN(CC[S-])CC1.O.O.[Cl][Pt]	·	·	-13.7%	?	·
CN(Cc1ccccc1)C(=O)CCC1CCN(S(=O)(=O)N(C)C)CC1	-8.5%	6.1%	i	-16.4%	?
NC(N)=NC(N)=Nc1cccc(Cl)c1	7.1%	?	-12.2%	-16.7%	10.4µM*
CCOc1ccc(N2C(=O)C(CC(=O)Nc3ccccc3)N(Cc3ccccn3)C2=S)cc1 (stereo not given)	21.7%	?	-13.6%	?	9.28µM*
Cc1ccc(S(=O)(=O)NC(CC(N)=O)C(=O)O)cc1 (stereo not given)	-1.6%	6.6%	·	-2.4%	?
O=C(Nc1ccc2ccccc2c1)c1cn(-c2ccccc2)nc1-c1cccs1	8.5%	?	·	·	13.1µM*
CC1CCN(C(=O)C2CCC(CNS(=O)(=O)c3cccc4cccnc34)CC2)CC1 (stereo not given)	·	·	·	·	9.28µM*
N#Cc1nn(-c2c(Cl)cc(C(F)(F)F)cc2Cl)c(N)c1S(=O)C(F)(F)F (stereo not given)	·	1.9µM*	-13.6%	-6.5%	-22.8%
CN(CC(=O)Nc1cccc(S(=O)(=O)N2CCCC2)c1)CC(=O)Nc1ccc(Cl)c(C(F)(F)F)c1	39.0%	14.7µM*	?	?	?
CC(C)CC(=O)NC(=S)NNC(=O)c1ccc([N+](=O)[O-])cc1	19.3%	?	-26.7%	?	?
Cc1cc(C)c2oc(C(=O)Nc3c(C(=O)c4ccccc4)oc4ccccc34)cc(=O)c2c1	·	·	4.3%	7.3%	·
O=C(Nc1ccccc1C(=O)N1CCCCC1)c1nsc2ccccc12	·	·	-3.1%	-15.9%	·
CCC(C)NC(=O)NC(=O)CSc1nnc(-c2ccccc2F)n1C1CC1 (stereo not given)	2.0%	-8.2%	-22.5%	-9.3%	-7.0%
Cc1ccc(C(=O)Nc2cccnc2)cc1C	-4.5%	·	-3.3%	-12.2%	·
CSc1ccc(CCNC(=O)CCc2nnc3ccc(N4CCCC4)nn23)cc1	-2.3%	?	-12.7%	-5.8%	9.28µM*
Cn1c(=O)c2c(nc(SCC(=O)N3CCc4ccccc4C3)n2C)n(C)c1=O	-2.4%	-0.3%	-4.3%	-1.8%	10.4µM*
SMILES	AMA1-RON2 inh	Pf growth 48h	Vaccinia mCherry	Vaccinia Venus	Pf growth 96h
CCc1ccc(C2CC(c3ccccc3)Nc3nc(N)nn32)cc1 (stereo not given)	-2.8%	8.8%	-5.0%	0.3%	1.85µM*
CC(C)N(C(=O)[C@H]1C[C@H](CC(=O)NCCC2=CCCCC2)C(=O)N2CCc3c([nH]c4cc(-c5ccco5)ccc34)[C@]12C)C(C)C	?	·	10µM*	11.2µM*	·
COc1ccc(-c2nn(-c3ccccc3)cc2CNCc2cccnc2)c(F)c1	-15.9%	?	i	-12.8%	0.0%
COc1ccc(-c2cnc(C)o2)cc1S(=O)(=O)Nc1ccc(OC(F)(F)F)cc1	·	·	-7.7%	3.0%	·
CC1(C)CC(NC(=O)c2ccc(Cl)c(S(=O)(=O)N(Cc3ccccc3)c3ccccc3)c2)CC(C)(C)N1	6.4%	5.22µM*	-16.9%	?	7.38µM*
CCOC(=O)/C(=C\c1cccnc1)C(=O)c1cc(C(C)=O)c(Nc2ccccc2)s1	1.7%	?	12.6µM*	11.2µM*	·
COc1ccccc1N(Cc1ccccc1)S(=O)(=O)c1cccc(C(=O)Nc2ncccc2C)c1	45.8%	11.7µM*	i	-25.5%	?
O=S(=O)(c1ccc(S(=O)(=O)N2CCC3(CC2)OCCO3)cc1)N1CCCC1	12.7%	?	-8.6%	-6.6%	21.0%
CCOc1ccc(NC(=O)CN(C)C(=O)c2csc3c2CCCC3)cc1OCC	-6.7%[11.6 µM]	13.1µM*	-12.1%	-10.7%	?
CCOc1ccc(NC(=O)CN(C)C(=O)c2cc(S(=O)(=O)N3CCCCC3)ccc2Cl)cc1OCC	-5.3%	-2.4%	i	-16.8%	?
